Screening data (PubChem)
Pf apPOL block: Pf-apPOL DNA polymerase inhibition; Recombinant Pf-apPOL, molecular beacon fluorescence, 1.5 h; inhibition, % at 10 µM; hit rate 0.25% among 210,000
mHTT CaM bind: disrupts binding of mutant huntingtin to calmodulin | AlphaScreen His-mHTT/GST-CaM binding, luminescence | P42858 | inhibition, % at 15 µM | hit rate 3.6% among 190,000 | AID 1671202;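 also: 0% = both proteins with DMSO and 100% = one protein alone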
Numbers without * were called inactive; · = no result shown; ! = repeats disagree. Sampled rows, rich in hits. Any-hit rate of the full collection: about 3.5%. Rule as the data show it: active = inhibition above about 50%; inactive = the rest.

SMILES	Pf apPOL block	mHTT CaM bind
COc1cccc(-c2ccc3nc(C(=O)NCc4ccncc4)cn3c2)c1	12	52*
O=C(c1ccncc1)N1CCC(n2c(-c3ccoc3)nc3cccnc32)C1 (stereo unspecified)	-1	6
CC1=CC(=O)C(C(C)C)=CC1=NC(=O)c1ccc(C)cc1	-1	60*
CN(C)c1ncncc1N1CCC(C(=O)N2CCN(c3cccc(Cl)c3)CC2)CC1	-3	74*
N#Cc1c(-c2ccc(Nc3ccccc3)cc2)nn(-c2ccccc2)c1N	2	53*
Cc1oc2cc3oc(=O)c4c(c3cc2c1-c1ccccc1)CCC4	14	-9
COc1ccc(CN(CC(O)COCc2ccccc2)S(=O)(=O)c2ccccc2Br)cc1 (stereo unspecified)	-6	86*
CC1(C)CC(=O)C2=C(C1)Nc1nc(-c3ccccc3)nn1C2c1ccc(Br)cc1 (stereo unspecified)	-3	35
COCc1cc(CN2CCCCC2)c(O)c2ncccc12	2	100*
CN1C(=O)c2ccccc2C(C(=O)Nc2cnc3ccccc3c2)C1c1cccs1 (stereo unspecified)	-11	19
CCOc1ccccc1NC(=O)N1CCC(c2cnn(-c3ccc(C)cc3)c2)CC1	-3	-16
O=C(Cc1cccc(F)c1)Nc1nnc(C2CC(=O)N(c3ccc(Cl)cc3)C2)o1 (stereo unspecified)	-2	6
O=C1S/C(=C\c2ccccc2F)C(=O)N1CNc1ccccc1Br	2	1
O=C1C=CC(=O)C(C2=C3C(=O)N(CCc4ccccc4)CC(=O)N3CCC2)=C1	-5	80*
Cc1ccc(C2=N/C(=C\c3ccccc3)C(=O)O2)cc1	-8	3
Cc1ccc(C)c(NC(=O)c2ccc(Cl)cc2)c1	-9	-6
Cc1ccc2[nH]c3c(cc(NCCCO)c4c(=O)c5ccccc5c(=O)c43)oc2c1	-6	60*
CC(C)c1ccc(/C=C2\C(=O)Nc3ccc(Br)cc32)cc1	0	19
COc1cc(C=C2SC(=S)N(CC(=O)O)C2=O)ccc1O	-12	27
COc1ccccc1CNc1ccc(-c2nc(-c3ccc(F)cc3)no2)cn1	-1	-5
CCOc1cccc2cc(-c3csc(NC(=O)c4ccc([N+](=O)[O-])o4)n3)oc12	-4	-6
COCCCNC(=O)c1cc2c(s1)CN(C1CCCC1)C2	-4	-2
COCCNC(=O)Cc1ccccc1[N+](=O)[O-]	-17	20
Cc1cccc2sc(NC(=O)COc3ccccc3)nc12	-2	-1
COc1cccc(-c2cn3c(n2)N(C(=O)Cc2cccs2)CCC3)c1	-4	82*
SMILES	Pf apPOL block	mHTT CaM bind
Cc1c(OCC(=O)N(C)C)ccc2c3c(c(=O)oc12)CCC3	0	0
O=C(CSc1cc(N2CCCC2)ccc1[N+](=O)[O-])Nc1ccccc1	2	-1
COc1ccc(C2CC(c3cccc(Br)c3)Nc3ncnn32)cc1 (stereo unspecified)	-2	32
CN(C)c1ccc(C=Nc2nc(-c3ccccc3)cs2)cc1	-1	65*
CC(=O)Nc1nc(SCc2ccccc2Cl)n[nH]1	-7	3
CCc1[nH]nc(-c2ccc(OC)cc2OC)c1NC(C)=O	84*	97*
COc1ccccc1NCC(=O)c1ccc(C)c(C)c1	65*	34
Cc1cccc(CNC(=O)c2nn(C)c3c2CN(C(=O)c2ccc(Cl)cc2)CC3)c1	-1	64*
COc1ccc(C2CC(O)(c3ccccc3)Oc3cc(OC)cc(OC)c32)cc1 (stereo unspecified)	-3	92*
Cc1ccc(NC(=O)CSc2nc3c([nH]c4ccccc43)c(=O)n2C)cc1Cl	0	18
CC(C)CCNC(=O)CCC(=O)N1CCCn2nc(-c3cccn3C)cc21	-3	19
Cc1nc2c(C(=O)NCc3ccccc3)c[nH]n2c(=O)c1Cl	73*	46
COc1ccccc1CNC(=O)C(=O)Nc1ccccc1OC	-12	-5
COc1ccc(CNC(=O)CCC2CCCN(C(=O)Nc3ccc(C)cc3)C2)cc1 (stereo unspecified)	-6	14
CCOC(=O)c1nc(N2CCCC2)c2oc3ccccc3c2n1	-4	2
NNc1nc2ccccc2s1	-4	86*
Cc1cc(C)cc(C(=O)N2CCC(c3nc(CNC(=O)C(C)C)cs3)CC2)c1	0	7
CCOc1ccc(-n2sc3c(c2=S)-c2ccc(OC)cc2NC3(C)C)cc1	·	94*
COc1ccccc1C1Nc2ccccc2NC2=C1C(=O)CC(c1ccc(Cl)cc1)C2 (stereo unspecified)	-11	5
c1cc2c(cc1Nc1nc3nonc3nc1Nc1ccc3c(c1)OCO3)OCO2	-1	8
CCCNC(=O)c1ccc2ncc3c(=O)n(-c4ccc(Cl)cc4)[nH]c3c2c1	-2	58*
CC(C)(C)c1ccc(/C=C2\C(=O)Nc3ccc(Cl)cc32)cc1	-22	60*
CC(=O)N(C)c1ccc(N=C2C(=O)Nc3cc(Br)c(C)cc32)cc1	-9	5
CC(=NCCc1ccccn1)c1c(C)[nH]n(-c2ccc(Br)cc2Br)c1=O	-4	-6
COc1ccccc1[C@@H]1C(c2cccc(Cl)c2)=NN(c2ccccc2)[C@H]1C(=O)N1CCOC1=O	-5	-109
SMILES	Pf apPOL block	mHTT CaM bind
O=C(NC1CC1)c1nc(N2CCCCCC2)c2oc3ccccc3c2n1	-9	52*
COC(=O)c1ccc(C=C2Oc3c(ccc(O)c3CN3CCCC3)C2=O)cc1	-6	13
CN(C)c1ccc(Cc2ccc(N(C)C)cc2)cc1	-10	·
O=C(NCCCN1CCCCCC1)c1ccn2c(-c3ccc(F)cc3)nnc2c1	-2	20
CC(C)(C)c1ccc(-c2nc3cc(N)ccc3o2)cc1	-7	27
Cc1cc2cc(CNC(=O)c3c(F)cccc3Cl)ccc2n1C	-23	4
COc1ccc(CC(=O)N2CCCC(C)(C(=O)NCc3ccccc3)C2)cc1OC (stereo unspecified)	-2	1
CC(=O)CC[C@@H]1CC[C@]2(CCCN(C(=O)C3CCCC3)C2)O1	-8	-9
CC(C)NC(=O)c1ccccc1NC(=O)c1ccc(Cl)cc1	2	-6
Fc1ccccc1C1C2=C(Nc3ncnn31)c1cc(Cl)ccc1OC2c1ccncc1 (stereo unspecified)	1	21
CN(C)/C=C1\N=C(c2ccccc2)c2cc(Cl)ccc2N(C)C1=O	3	51*
Cc1ccc2ccc(C(Nc3ccccn3)c3ccc(F)cc3)c(O)c2n1 (stereo unspecified)	-10	70*
Cc1ccccc1NC(=O)CN1C(=O)C(c2ccc(F)cc2)=NC12CCCCC2	-1	50*
CCSc1nnc2c(n1)OC(c1ccccc1OC)N(C(C)=O)c1ccccc1-2 (stereo unspecified)	5	14
COc1ccccc1CNC(=O)C1c2ccccc2CC(=O)N1Cc1ccccc1 (stereo unspecified)	1	100*
COc1ccc(-c2nnc(N3CCCC3)o2)cc1OC	·	-1
